Growth data for eight compounds are collected here from PubChem BioAssay (NCI).

The panel holds about 83,000 compounds, 20% with a hit somewhere; the sample as a whole holds those more often.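 Activity criterion: percent growth below 10, measured after cells in 96-well plates were exposed to a single compound concentration for 48 hours.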 Values without a mark were called inactive. Activity calls are given as the source filed them.

Test in all cases: NCI-60 one-dose screen, 48 h (100 = growth as untreated, 0 = no growth, -100 = all killed)
What all share (details): 10 µM unless noted

In assay [1] the test system is HCT-15 colon.
The subject of assay [2] is HT29 colon.
The subject of assay [3] is SNB-75 CNS.
The subject of assay [4] is SNB-19 CNS.
The subject of assay [5] is U251 CNS.
Assay [6] concerns PC-3 prostate.
Assay [7] has as its system SK-MEL-5 melanoma.
For assay [8], the system named is UACC-62 melanoma.
The subject of assay [9] is LOX IMVI melanoma.
Assay [10] has as its system SK-MEL-28 melanoma.
Assay [11] deals with SK-MEL-2 melanoma.
In assay [12] the test system is EKVX NSCLC.
Assay [13] has as its system SN12C renal.
Assay [14] has as its system UO-31 renal.
Assay [15] deals with TK-10 renal.
Assay [16] concerns ACHN renal.
Assay [17] concerns CAKI-1 renal.
The subject of assay [18] is A498 renal.
The test system of assay [19] is CCRF-CEM leukemia.
Assay [20] relates to MOLT-4 leukemia.

As for `Cc1cccc(NC2=C(Cl)C(=O)c3nc(C)ccc3C2=O)c1`, the growth in assay [1] is -54.8% (active); in [2], 115%; in assay [3], -64.9% (active); in assay [4] it was 23.7%; in [5], 32.8%; in assay [6], 24.6%. Besides, the growth in assay [7] was -93% (active); in assay [8] it was -67% (active); in assay [9], -54.6% (active); in [10], -54.5% (active); in assay [11], -9.34% (active); in assay [12], 75.7%. The growth in assay [13] is -71.2% (active); in [14], -93.3% (active); in assay [15], 123%; in assay [16], -98.3% (active); in [17], -33.1% (active); in assay [18], 42.1%. Moreover, the growth in assay [19] is 3.19% (active); in assay [20] it was -22.1% (active).
For `COc1cc(/C=C/c2ccccc2)cc(OC)c1`, the growth in assay [1] is 91%; in assay [2] it was 90.4%; in assay [3], 93.1%; in assay [4], 98.7%; in assay [5], 84.1%; in assay [6] it was 94.6%. Also, the growth is 96.5% in assay [7]; 83.4% in [8]; 84.8% in assay [9]; 111% in [10]; 93.7% in assay [11]; 78.9% in [12]. The growth in assay [13] was 100%; in assay [14], 80.1%; in assay [15], 95.9%; in assay [16], 96.6%; in assay [17], 81.3%; in assay [18], 88.7%. For the same compound, the growth in [19] was 108%; in [20], 89.3%.
Consider `OC(COc1ccccc1)CN1CCN(c2ccc(Cl)cc2)CC1` (stereo not given), for which the growth is 115% in assay [1]; 101% in [2]; 95.2% in [3]; 95.4% in assay [4]; 102% in assay [5]; 82% in [6]. Also, the growth in assay [7] was 96.2%; in [8] it was 90.3%; in [9] it was 101%; in assay [10], 96.9%; in assay [11] it was 104%; in assay [12], 109%. Also, the growth was 97.2% in assay [13]; 78.8% in assay [14]; 105% in assay [15]; 107% in assay [16]; 94.7% in assay [17]; 104% in assay [18]. The growth is -5.19% (active) in assay [19] and 93.1% in assay [20].
Take `COc1c(B(O)O)cc(C)cc1-c1nc2ccc3[nH]ncc3c2c2c1CCCC2`: the growth in [1] was 21.6%; in assay [2], 38.6%; in assay [3], -34.4% (active); in assay [4], 74%; in [5], 60.6%; in assay [6], 61.9%. In addition, the growth in assay [7] is 80.4%; in [8], 69.5%; in assay [9] it was 30.7%; in assay [10] it was 93.8%; in assay [11] it was 102%; in assay [12] it was 54.2%. In addition, the growth is 52% in assay [13]; 23.5% in assay [14]; 19.7% in assay [15]; 57% in assay [16]; -31.8% (active) in assay [17]; 49.2% in assay [18]. The growth is 35.1% in assay [19] and 19.7% in [20].
As to `O=C(CS(=O)c1oc(-c2cccs2)nc1S(=O)(=O)c1ccc(Br)cc1)c1ccccc1` (stereo not given), the growth in [1] was 101%; in [2] it was 102%; in [3] it was 79.9%; in assay [4] it was 86.9%; in assay [5], 88.2%; in [6], 85.5%. Besides, the growth in assay [7] was 97.7%; in [8], 88.4%; in [9] it was 104%; in [10] it was 105%; in assay [11] it was 89.3%; in assay [12], 111%. The growth in [13] was 96.2%; in assay [14], 80.3%; in assay [15], 104%; in [16], 94.1%; in assay [17], 90.9%; in [18], 49.1%. Also, the growth in assay [19] was 94.1%; in assay [20], 94.2%.
Take `COc1ccc(-c2c(C(=O)NS(C)(=O)=O)n(Cc3cccc(C(F)(F)F)c3)c3ccccc23)cc1`: the growth in assay [1] was 79.3%; in [2], 97.5%; in assay [3] it was 85.1%; in [4], 93.2%; in assay [5], 91%; in assay [6], 70.7%. For the same compound, the growth is 83% in assay [7]; 88.4% in assay [8]; 89.7% in assay [9]; 99.1% in assay [10]; 101% in assay [11]; 91% in [12]. Moreover, the growth in assay [13] is 85.2%; in assay [14], 73%; in assay [15], 105%; in [16], 91.8%; in assay [17], 80.1%; in assay [18], 80.1%. Further, the figures for the growth in [19] and in assay [20] were 75.5% and 90.3%, respectively.
In the case of `CCOC(=O)c1sc2ncc(-c3ccc(C)cc3)n2c1C`, the growth in assay [1] is 90.1%; in [2], 93.1%; in assay [3], 74.7%; in [4], 94.5%; in assay [5], 96.2%; in assay [6], 81%. Further, the growth was 95.1% in assay [7]; 72.6% in assay [8]; 85.2% in [9]; 102% in assay [10]; 101% in [11]; 88.4% in assay [12]. Besides, the growth in [13] is 86.6%; in [14], 78.2%; in [15], 147%; in [16], 84%; in assay [17], 88.1%; in [18], 104%. Also, the growth in assay [19] is 89.5%; in [20], 90.1%.
Regarding `Cc1ccc(C(CC(=O)O)c2c(C)[nH][nH]c2=O)cc1` (stereo not given), the growth in [1] is 103%; in assay [2], 113%; in assay [3], 92.9%; in [4] it was 98.5%; in assay [5], 96.4%; in assay [6], 105%. The growth in assay [7] was 102%; in [8], 96.1%; in [9] it was 95.5%; in [10], 110%; in assay [11] it was 113%; in [12], 105%. Moreover, the growth was 98.2% in assay [13]; 93% in assay [14]; 98.6% in assay [15]; 104% in [16]; 101% in assay [17]; 112% in assay [18]. Also, the growth is 97.1% in [19] and 98.8% in assay [20].
